Structures are written as SMILES. Results filed as inconclusive are left out. Activity calls are given as the source filed them. The calls were made as follows, unless noted: active = hit-call score of the fitted dose curve at least 0.9, where 1 is the maximum; inconclusive = response in the unintended direction; inactive = score below 0.9.

The target of test [1] is Retinoic acid receptor RXR-alpha (Homo sapiens) (UniProt P19793). Kind of test: ATG_RXRa_TRANS: Attagene TRANS-FACTORIAL HepG2 Assay for human Retinoid X Receptor alpha (RXRa) (AID 2283012). A digest of the protocol: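 Read-out: fluorescent reporter-transcript fragments quantified by capillary electrophoresis after RT-PCR. Transiently transfected HepG2 cells carrying GAL4-UAS reporters and NR-GAL4 chimeras were exposed to chemical for 24 h; activity scored as increase over DMSO.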
Retinoic acid receptor RXR-alpha (Homo sapiens), sequence (P19793 whole entry, looked up, the tested form may be a part): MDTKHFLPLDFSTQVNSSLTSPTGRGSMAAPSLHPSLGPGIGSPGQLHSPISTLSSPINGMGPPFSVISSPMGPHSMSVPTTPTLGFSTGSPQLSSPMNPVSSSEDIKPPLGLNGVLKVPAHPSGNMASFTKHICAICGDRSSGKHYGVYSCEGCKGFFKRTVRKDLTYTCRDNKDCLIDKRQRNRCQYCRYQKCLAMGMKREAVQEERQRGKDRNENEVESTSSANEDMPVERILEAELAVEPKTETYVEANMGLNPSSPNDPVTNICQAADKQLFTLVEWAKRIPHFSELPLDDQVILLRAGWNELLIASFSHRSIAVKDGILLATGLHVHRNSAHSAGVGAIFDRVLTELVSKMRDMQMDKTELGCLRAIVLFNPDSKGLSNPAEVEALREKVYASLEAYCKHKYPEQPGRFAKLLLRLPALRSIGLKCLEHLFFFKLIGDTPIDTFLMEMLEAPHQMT

The target of test [2] is human Thyroid Receptor alpha (THRa1), THRA (gene 7067) (UniProt P10827). The test is described as follows: ATG_THRa1_TRANS: Attagene TRANS-FACTORIAL HepG2 Assay for human Thyroid Receptor alpha (THRa1) (AID 2283014). The method in brief:
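Transient HepG2 transfection, NR-Gal4 chimera driving GAL4-UAS reporters; 24 h compound exposure; total RNA, oligo(dT) RT, PCR, fluorescent primer extension, capillary electrophoresis. Upward direction vs DMSO control.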

Test [3] deals with human Retinoid X Receptor beta (RXRb), RXRB (gene 6257) (UniProt P28702). The test is described as follows: ATG_RXRb_TRANS: Attagene TRANS-FACTORIAL HepG2 Assay for human Retinoid X Receptor beta (RXRb) (AID 2283013). The method in brief:
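Read-out: reporter mRNA induction via RT-PCR plus capillary electrophoresis fluorescence, analysed as signal increase relative to DMSO. Cells were human HepG2, transiently transfected with GAL4-UAS reporter constructs and chimeric receptor-Gal4 fusions, dosed for 24 h.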

Read-out in test [4]: E-selectin (Homo sapiens) (UniProt P16581)
Kind of test: BSK_3C_Eselectin: BioMAP Diversity Plus: 3C Assay for Eselectin Biomarker Activity (AID 2283015; active = hit-call score of the fitted dose curve at least 0.9, where 1 is the maximum; inactive = score below 0.9;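 as to outcome: cell surface E-selectin protein quantified by ELISA 24 h after dosing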). To be noted: primary human endothelial cells (HUVEC); actives raise or lower the signal. The method in brief:
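HUVEC, 3C stimulation; compound exposure 24 h; E-selectin by ELISA; gain- or loss-of-signal fitted bidirectionally vs DMSO baseline.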

Read-out in test [5]: Interleukin-1 alpha (IL1a), IL1A (gene 3552)
The test is described as follows: BSK_BE3C_IL1a: BioMAP Diversity Plus: BE3C Assay for Interleukin-1 alpha (IL1a) Biomarker Activity (AID 2283016; active = hit-call score of the fitted dose curve at least 0.9, where 1 is the maximum; inactive = score below 0.9). As to conditions: primary human bronchial epithelial cells; actives raise or lower the signal. The method in brief: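 ELISA read-out of IL-1a from human lung bronchial epithelial primary cells, 24 h post-dose. Gain or loss of signal fitted relative to DMSO negative control.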

Read-out in test [6]: Monocyte Chemoattractant Protein-1 (MCP1), CCL2 (gene 6347)
The test is described as follows: BSK_3C_MCP1: BioMAP Diversity Plus: 3C Assay for Monocyte Chemoattractant Protein-1 (MCP1) Biomarker Activity (AID 2283017; active = hit-call score of the fitted dose curve at least 0.9, where 1 is the maximum; inactive = score below 0.9). To be noted: primary human endothelial cells (HUVEC); actives raise or lower the signal. A digest of the protocol:
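HUVEC, 3C system; 24 h chemical exposure; MCP-1 by ELISA; bidirectional curve fit vs DMSO baseline.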

Read-out in test [7]: Human Leukocyte Antigen - DR isotype (HLADR), HLA-DRA (gene 3122)
The test is described as follows: BSK_3C_HLADR: BioMAP Diversity Plus: 3C Assay for Human Leukocyte Antigen - DR isotype (HLADR) Biomarker Activity (AID 2283019; active = hit-call score of the fitted dose curve at least 0.9, where 1 is the maximum; inactive = score below 0.9;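 as to outcome: ELISA of cell-surface HLA-DR on HUVEC 24 h after dosing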). As to conditions: primary human endothelial cells (HUVEC); actives raise or lower the signal. The method in brief: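 HUVEC, 3C stimulation, 24 h post-dose; HLA-DR by ELISA; bidirectional curve fit vs DMSO baseline; gain or loss of signal scored.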

Read-out in test [8]: Interleukin-8 (IL8), CXCL8 (gene 3576)
Kind of test: BSK_3C_IL8: BioMAP Diversity Plus: 3C Assay for Interleukin-8 (IL8) Biomarker Activity (AID 2283020; active = hit-call score of the fitted dose curve at least 0.9, where 1 is the maximum; inactive = score below 0.9). To be noted: primary human endothelial cells (HUVEC); actives raise or lower the signal. A digest of the protocol: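 HUVEC, 3C stimulation; 24 h compound exposure; IL-8 read by ELISA; gain or loss of signal fitted relative to DMSO control.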

Read-out in test [9]: Monokine induced gamma interferon (MIG), CXCL9 (gene 4283)
Kind of test: BSK_3C_MIG: BioMAP Diversity Plus: 3C Assay for Monokine induced gamma interferon (MIG) Biomarker Activity (AID 2283021; active = hit-call score of the fitted dose curve at least 0.9, where 1 is the maximum; inactive = score below 0.9;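 as to AC50: MIG protein level measured by immunoassay in the treated endothelial cultures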). To be noted: primary human endothelial cells (HUVEC); actives raise or lower the signal. A digest of the protocol:
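HUVEC, 3C system; 24 h chemical exposure; MIG by ELISA; bidirectional fit vs DMSO baseline.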

human Thyroid Receptor alpha (THRa1), THRA (gene 7067), sequence (P10827 whole entry, looked up, the tested form may be a part): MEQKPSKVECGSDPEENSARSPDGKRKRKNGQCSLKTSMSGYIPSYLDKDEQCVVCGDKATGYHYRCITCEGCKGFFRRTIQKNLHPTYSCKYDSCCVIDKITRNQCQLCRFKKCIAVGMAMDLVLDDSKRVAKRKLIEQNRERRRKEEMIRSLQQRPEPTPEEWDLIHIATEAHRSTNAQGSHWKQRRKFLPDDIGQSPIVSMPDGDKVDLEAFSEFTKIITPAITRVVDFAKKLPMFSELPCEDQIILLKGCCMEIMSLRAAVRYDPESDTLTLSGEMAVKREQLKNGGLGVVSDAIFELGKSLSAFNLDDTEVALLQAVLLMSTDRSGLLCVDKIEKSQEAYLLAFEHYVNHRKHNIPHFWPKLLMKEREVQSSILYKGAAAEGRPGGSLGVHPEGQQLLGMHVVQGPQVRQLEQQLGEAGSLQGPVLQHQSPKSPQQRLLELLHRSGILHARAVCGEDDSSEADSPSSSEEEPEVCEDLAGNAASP
E-selectin (Homo sapiens), sequence (P16581 whole entry, looked up): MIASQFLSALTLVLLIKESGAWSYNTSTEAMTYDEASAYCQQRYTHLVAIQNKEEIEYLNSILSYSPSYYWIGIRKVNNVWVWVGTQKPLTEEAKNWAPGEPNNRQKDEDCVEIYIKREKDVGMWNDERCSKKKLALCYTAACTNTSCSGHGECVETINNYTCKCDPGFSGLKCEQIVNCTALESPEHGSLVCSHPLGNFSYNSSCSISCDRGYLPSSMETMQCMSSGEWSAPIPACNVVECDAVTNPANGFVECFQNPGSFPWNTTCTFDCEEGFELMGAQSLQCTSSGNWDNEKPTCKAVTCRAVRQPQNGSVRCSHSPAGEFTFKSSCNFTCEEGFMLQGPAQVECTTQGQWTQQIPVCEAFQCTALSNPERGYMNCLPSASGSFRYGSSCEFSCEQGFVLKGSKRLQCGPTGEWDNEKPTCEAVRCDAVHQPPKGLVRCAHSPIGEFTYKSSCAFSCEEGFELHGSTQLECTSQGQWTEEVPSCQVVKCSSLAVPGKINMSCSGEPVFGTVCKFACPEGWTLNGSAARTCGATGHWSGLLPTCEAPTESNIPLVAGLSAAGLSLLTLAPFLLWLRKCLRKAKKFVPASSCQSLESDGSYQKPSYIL
human Retinoid X Receptor beta (RXRb), RXRB (gene 6257), sequence (P28702 whole entry, looked up, the tested form may be a part): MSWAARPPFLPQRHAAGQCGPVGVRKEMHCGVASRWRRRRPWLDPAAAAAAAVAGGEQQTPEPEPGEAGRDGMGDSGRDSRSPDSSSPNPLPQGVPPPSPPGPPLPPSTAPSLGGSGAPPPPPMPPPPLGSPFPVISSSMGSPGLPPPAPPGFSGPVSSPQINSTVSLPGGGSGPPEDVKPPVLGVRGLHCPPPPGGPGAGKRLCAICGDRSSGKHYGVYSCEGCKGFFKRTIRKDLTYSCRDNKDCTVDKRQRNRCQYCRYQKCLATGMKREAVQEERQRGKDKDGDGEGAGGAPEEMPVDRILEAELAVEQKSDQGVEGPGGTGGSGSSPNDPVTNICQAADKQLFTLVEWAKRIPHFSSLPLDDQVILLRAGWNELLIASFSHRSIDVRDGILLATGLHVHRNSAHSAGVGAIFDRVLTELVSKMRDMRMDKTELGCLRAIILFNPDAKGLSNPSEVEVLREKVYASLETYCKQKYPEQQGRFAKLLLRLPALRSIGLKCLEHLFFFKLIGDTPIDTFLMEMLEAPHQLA

For `COC(F)(F)C(F)(C(F)(F)F)C(F)(F)F`, the compound was classed as inactive in [1] and in test [2].
Regarding `O=C(Nc1ccccc1SSc1ccccc1NC(=O)c1ccccc1)c1ccccc1`, the result in test [1], in test [3], in [2], in test [4], in test [5] and in test [8] was inactive. Also, the outcome in [9] was inactive. The figures for the AC50 in [6] and in [7] were 8.27 µM (active) and 10 µM (active), respectively.
As to `O=c1cc(-c2ccccc2)oc2ccccc12`, the compound was classed as inactive in test [1] and in test [2].
As for `Oc1ccc(Cl)cc1Cc1cc(Cl)ccc1O`, the call in test [1] and in test [2] was inactive. In [3], the AC50 (commonly the midpoint of the concentration-response curve, whichever way the signal moves) was 6.46 µM (active).
With `CCCCCCCCc1ccc(Nc2ccc(CCCCCCCC)cc2)cc1`, the outcome in test [1], in test [3], in test [4], in test [5], in test [6] and in [7] was inactive. The outcome in test [8] and in [9] was inactive.
In the case of `CC(C)c1ccc2cc(C(C)C)ccc2c1`, the compound was called inactive in test [1] and in test [2]. Moreover, the half-maximal activity concentration (AC50) in [3] was 20.8 µM (active).
In the case of `O=C(O)CCCC[C@@H]1SC[C@@H]2NC(=O)N[C@@H]21`, the call in test [1], in test [3] and in [2] was inactive.
Consider `CC(C)=CCC[C@H](C)CCO`, for which the outcome in test [1] and in test [2] was inactive.
Turning to `C#CC1(O)CC[C@H]2[C@@H]3CCC4=CCCC[C@@H]4[C@H]3CC[C@@]21C` (stereo not given in full), the result in [1], in [3] and in test [2] was inactive. For the same compound, the AC50 in [4] was 8.71 µM (active); in [5], 35.5 µM (active); in test [6], 11 µM (active); in [7] it was 10.8 µM (active); in test [8] it was 10.2 µM (active); in [9], 12.9 µM (active).
For `O=C(O)c1ccccc1Nc1cccc(C(F)(F)F)c1`, the compound was classed as inactive in test [1] and in test [2].
As for `CCCCCCCCCCC=CC#N`, the compound was called inactive in test [1] and in [2]. Besides, the concentration at half-maximal activity (AC50) in [3] is 49.2 µM (active).
For `O=C(Nc1cccc(C(F)(F)F)c1)c1cc(Br)cc(Br)c1O`, the result in [1] and in test [2] was inactive.
For `O=S1(=O)OC(c2ccc(O)cc2)(c2ccc(O)cc2)c2ccccc21`, the compound was called inactive in [1] and in test [2].
For the compound `CCCCCCCCCCCSCC(=O)O`, the compound was classed as inactive in test [1] and in test [2].
On to `O=C(c1ccc(O)cc1)c1ccc(O)cc1O`, for which the compound was classed as inactive in test [1], in test [3], in test [2], in [4], in test [5] and in test [6]. Further, the outcome in [7], in test [8] and in [9] was inactive.
With `CCC(=O)Oc1ccc(/C(CC)=C(\CC)c2ccc(OC(=O)CC)cc2)cc1`, the AC50 in test [3] is 2.92 µM (active).
Take `COc1cc(C)ccc1C(C)C`: the half-maximal activity concentration (AC50) in [3] is 100 µM (active).
Consider `CCCCC/C=C\CCC=O`, for which the outcome in test [3] was inactive.
With `O=P(O)(O)Oc1ccccc1`, the result in test [3] was inactive.
As to `CCO[Si](CCCN=C=O)(OCC)OCC`, the compound was classed as inactive in test [1], in test [2], in test [4], in test [5], in test [6] and in test [7]. In addition, the result in [8] and in [9] was inactive.
With `CC(C)CCCCCOC(=O)CCS`, the outcome in test [3] was inactive.
Regarding `CCc1c(C(=O)O)c(=O)cnn1-c1ccc(Cl)cc1`, in test [3], the outcome was inactive.
With `C=C1[C@H]2CC[C@@H]3[C@H]2C(C)(C)CCC[C@]13C`, in test [3], the outcome was inactive.
Consider `c1ccc2c(c1)ccc1ncccc12`, for which the result in [1], in test [8] and in test [9] was inactive. Also, the AC50 in [4] was 16.4 µM (active); in [5], 20 µM (active); in test [6] it was 5.9 µM (active); in test [7] it was 20 µM (active).
For the compound `CN(C)c1ccc(N=Nc2ccccc2C(=O)O)cc1`, the call in test [3] was inactive.
Same read-out and setting: for `Cn1c(=O)[nH]c2ncn(C)c2c1=O` the value was “inactive”; for `CCCC(C)CCC(C)=O` (stereo not given), “inactive”.
`Cc1cc(C)c(C)c(O)c1`: the call in test [3] and in test [2] was inactive.
On to `CCCCCCCCCCCCCCCC[N+](C)(C)CC`, for which the call in test [1] was inactive. For the same compound, the half-maximal activity concentration (AC50) is 12.1 µM (active) in [2]; 3.48 µM (active) in test [4]; 7.31 µM (active) in test [5]; 2.66 µM (active) in test [6]; 0.932 µM (active) in test [7]; 3.73 µM (active) in [8]. In [9], the AC50 is 4.05 µM (active).
As to `C=C(C)[C@@H]1CCC2=CCC[C@@H](C)[C@]2(C)C1`, the AC50 in test [3] is 47.6 µM (active).
As for `CCc1ccc2c(c1)C(=O)c1ccccc1C2=O`, the compound was classed as inactive in [3] and in [2].
`FC(F)(F)C(=NOCC1OCCO1)c1ccc(Cl)cc1`: the AC50 in [3] was 20.4 µM (active).
`O=[N+]([O-])C1(Br)COCOC1`: the compound was classed as inactive in [3].
For `Nc1ncn([C@@H]2O[C@H](CO)[C@@H](O)[C@H]2O)c(=O)n1`, the compound was called inactive in [1] and in test [2].
Consider `C=C1C2CCC(C2)C1(C)C` (stereo not given), for which the result in test [3] and in [2] was inactive.
On to `CCCCCCCCCCCCCCCC[n+]1ccccc1`, for which the compound was called inactive in test [3].
`O=C(OCC1CCC2OC2C1)C1CCC2OC2C1` (stereo not given): in test [3], the outcome was inactive.
Regarding `CC(C)(c1cc(Br)c(OCCO)c(Br)c1)c1cc(Br)c(OCCO)c(Br)c1`, the AC50 in [1] was 81 µM (active); in test [4], 16.2 µM (active); in test [6], 11.7 µM (active); in [7], 18.6 µM (active); in test [8], 16.2 µM (active); in test [9], 27.6 µM (active). Further, the result in test [2] and in test [5] was inactive.
Regarding `O=C(O)CCCCCCCCCC(=O)O`, the outcome in test [1] and in test [2] was inactive.
Consider `NNC(=O)c1cccc(C(=O)NN)c1`, for which the call in test [3] and in [2] was inactive.
Regarding `C=C(C)C(=O)OCCOc1ccccc1`, the call in test [3] was inactive.
With `C[Si](C)O[Si](C)(C)O[Si](C)(C)O[Si](C)C`, the call in test [3] was inactive.
On the same count and under the same terms, for `Nc1ccc(N=Nc2ccccc2)c(N)n1` the value was “inactive”; for `O=C(O)c1cc2ccccc2nc1C(=O)O`, “inactive”; for `Cc1cc(C)c(C)cc1C`, “inactive”.
Regarding `COCc1c(C(C)C)nc(C(C)C)c(/C=C/[C@@H](O)C[C@@H](O)CC(=O)O)c1-c1ccc(F)cc1`, the compound was called inactive in test [1], in test [5] and in [9]. Moreover, the AC50 in test [6] was 4.73 µM (active); in test [7], 0.106 µM (active); in test [8], 0.0685 µM (active).

These data come from PubChem BioAssay (EPA / NIEHS).
